Data from PubChem BioAssay (Tox21).
“And” between values parts separate entries of the source, which are not always exact repeats. Equal values may be shown once. Results filed as inconclusive are left out. Some compounds were tested as several samples or in several runs, with calls that do not always agree. The source made the active and inactive calls. Unless noted, the call rests on the fitted dose curve.

Tested on: not listed separately
Experiment: Nuclear factor erythroid 2-related factor 2/antioxidant responsive element (Nrf2/ARE) small molecule agonists: qHTS cell viability counter screen in human keratinocytes (AID 1919968; active means well fitted curve in the direction sought with a large enough effect in the repeat runs; an effect the other way counts as inactive or inconclusive; further: nearly all actives have a fitted effect of over 55% in size)
Conditions: KeratinoSens HaCaT ARE cells viability, CellTiter-Fluor, 24 h; series mostly up to 92.4 µM; activity change, negative = cytotoxicity: at the top concentration
Procedure, shortened: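 After a 5 h attachment period, ARE-reporter keratinocytes were dosed with compounds in DMSO and then cultured 23 h at 37 C. Cell viability came from CellTiter-Fluor signal read after a further 1 h.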
On the % scale 0 is the no-effect control and ±100 the full control effect.

Row | Structure (SMILES) | Potency | activity change, negative = cytotoxicity
1 | CN(C)C(=O)C(c1ccccc1)c1ccccc1 | inactive | –
2 | CC1=C(C(=O)Nc2ccccc2)SCCO1 | inactive | –
3 | Cc1ccccc1CCl | – | 0.365% (inactive)
4 | COC(=O)c1ccccc1N | inactive | –
5 | Cc1ccc(O)c(C)c1 | inactive | –
6 | C#CC(C)(C)NC(=O)c1cc(Cl)cc(Cl)c1 | inactive | –
7 | CCC(C)n1c(=O)[nH]c(C)c(Br)c1=O (stereo unspecified) | – | 3.29% (inactive)

Tested on: not listed separately
Experiment: Nuclear factor erythroid 2-related factor 2/antioxidant responsive element (Nrf2/ARE) small molecule agonists: luciferase reporter gene qHTS assay in human keratinocytes (AID 1919969); further: nearly all actives have a fitted effect of over 35% in size; further: potency means the concentration at half of the fitted maximal effect
Conditions: KeratinoSens HaCaT ARE-luciferase, luminescence, 24 h; series mostly up to 92.4 µM; activity, positive = activation: at the top concentration

Row | Structure (SMILES) | Potency | activity, positive = activation
8 | Nc1ncc([N+](=O)[O-])s1 | inactive | –
9 | Oc1ccccc1-c1ccccc1 | 62.6 µM (active) and inactive | –
10 | ClCc1ccccc1 | – | 0.414% (inactive)
11 | CCCCC(C#N)(Cn1cncn1)c1ccc(Cl)cc1 (stereo unspecified) | inactive | –
12 | Cc1ccccc1N | inactive | –
13 | CCCC1CCCCN1 (stereo unspecified) | – | 0.461% [at 42.5 µM] (inactive)
14 | ClC(Cl)(Cl)c1ccccc1 | inactive | –
15 | CCCCCCCCCCCCBr | – | 21.1% (inactive)
16 | c1ccc2c(c1)Oc1ccccc1O2 | inactive | –
17 | Cc1ccc(N)cc1 | inactive and 48.6 µM (active) | –
18 | O=C(CCl)CCl | 28.3 µM (active) and 27.3 µM (active) | –
19 | Nc1ccc(Cl)cc1 | inactive | –
20 | O=S(=O)(O)C(F)(F)C(F)(F)C(F)(F)C(F)(F)C(F)(F)C(F)(F)F | – | -19.4% (inactive)
21 | CC(Cl)C(=O)O (stereo unspecified) | – | 2.36% (inactive)
22 | c1ccc2c(c1)oc1ccccc12 | inactive | –
23 | CC[C@H](N)c1ccccc1 | – | 1.76% (inactive)
24 | C=CC(=O)OCCO | – | 17.9% (inactive)
25 | C=C(C)[C@@H]1CC=C(C=O)CC1 | – | 7.56% (inactive)
26 | CN(CCO)CCO | – | -10.6% (inactive)

Row | Structure (SMILES) | Potency | activity, positive = activation
27 | COc1ccc(N)cc1 | inactive and 68 µM (active) | –
28 | CCCCCCCCCCOC(=O)c1ccccc1C(=O)OCCCCCCCCCC | – | -1.63% (inactive)
29 | COS(=O)(=O)c1ccc(C)cc1 | – | 4.17% (inactive)
30 | CC1(C)CC(=O)CC(C)(C)N1[O] | – | -4.02% (inactive)
31 | CCN(CCO)CCO | – | -4.59% (inactive)
32 | O=C(O)c1ccc(=O)[nH]c1 | – | -0.764% [at 42.5 µM] (inactive)
33 | Nc1ccccc1Cl | – | 0.117% (inactive)
34 | O=C1C(Cl)=C(Cl)C(=O)c2ccccc21 | 5.46 µM (active) and 8.63 µM (active) | –
35 | CCCCCCOC(=O)c1ccccc1C(=O)OCCCCCC | inactive | –
36 | CCCCOCCOC(C)=O | inactive | –
37 | C1CCC2CCCCC2C1 (stereo unspecified) | – | 2.42% (inactive)
38 | Cc1cc(-c2ccc(N)c(C)c2)ccc1N | inactive | –
39 | CN(C)C(=O)C(c1ccccc1)c1ccccc1 | inactive | –
40 | CC1=C(C(=O)Nc2ccccc2)SCCO1 | inactive and 61.1 µM (active) | –
41 | Cc1ccccc1CCl | – | -2.69% (inactive)
42 | COC(=O)c1ccccc1N | inactive | –
43 | Cc1ccc(O)c(C)c1 | inactive | –
44 | C#CC(C)(C)NC(=O)c1cc(Cl)cc(Cl)c1 | inactive | –
45 | CCC(C)n1c(=O)[nH]c(C)c(Br)c1=O (stereo unspecified) | – | -8.39% (inactive)

Biological target: Gonadotropin-releasing hormone receptor (Homo sapiens) (UniProt P30968)
Experiment: Human gonadotropin-releasing hormone receptor (GnRHR) small molecule agonists, calcium flux assay in GnRHR-HEK293 cells (AID 1920063); further: nearly all actives have a fitted effect of over 35% in size; further: potency means the concentration at half of the fitted maximal effect
Conditions: calcium flux fluorescence, agonist mode; series mostly up to 57.6 µM; activity change: at the top concentration
Procedure, shortened: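 We seeded human GnRHR-expressing HEK293 cells for 18 hours, loaded them with calcium dye for an hour at 37 C, added test compounds, and recorded fluorescence intensity kinetically for three minutes.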

Gonadotropin-releasing hormone receptor (Homo sapiens), sequence (P30968 whole entry, looked up): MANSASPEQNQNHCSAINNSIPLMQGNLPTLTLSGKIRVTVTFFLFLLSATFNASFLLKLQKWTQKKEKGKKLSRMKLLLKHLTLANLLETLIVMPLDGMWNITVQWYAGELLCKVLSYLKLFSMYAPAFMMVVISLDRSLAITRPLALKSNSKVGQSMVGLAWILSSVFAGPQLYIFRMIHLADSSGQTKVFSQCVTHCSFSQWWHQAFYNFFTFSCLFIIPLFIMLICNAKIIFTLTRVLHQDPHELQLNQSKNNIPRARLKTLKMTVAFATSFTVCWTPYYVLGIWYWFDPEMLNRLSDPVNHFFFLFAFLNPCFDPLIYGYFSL

Row | Structure (SMILES) | Potency | activity change
46 | Nc1ncc([N+](=O)[O-])s1 | inactive | –
47 | Oc1ccccc1-c1ccccc1 | inactive | –
48 | ClCc1ccccc1 | – | -2.76% (inactive)
49 | CCCCC(C#N)(Cn1cncn1)c1ccc(Cl)cc1 (stereo unspecified) | inactive | –
50 | Cc1ccccc1N | inactive | –
51 | CCCC1CCCCN1 (stereo unspecified) | – | -0.559% [at 26.4 µM, stronger effect = higher value] (inactive)
52 | ClC(Cl)(Cl)c1ccccc1 | inactive | –
53 | CCCCCCCCCCCCBr | – | 1.28% (inactive)
54 | c1ccc2c(c1)Oc1ccccc1O2 | inactive | –
55 | Cc1ccc(N)cc1 | inactive | –
56 | O=C(CCl)CCl | inactive | –
57 | Nc1ccc(Cl)cc1 | inactive | –
58 | O=S(=O)(O)C(F)(F)C(F)(F)C(F)(F)C(F)(F)C(F)(F)C(F)(F)F | – | 0.174% (inactive)
59 | CC(Cl)C(=O)O (stereo unspecified) | – | -0.477% (inactive)
60 | c1ccc2c(c1)oc1ccccc12 | inactive | –
61 | CC[C@H](N)c1ccccc1 | – | 0.63% (inactive)
62 | C=CC(=O)OCCO | inactive | –
63 | C=C(C)[C@@H]1CC=C(C=O)CC1 | – | -0.344% (inactive)
64 | CN(CCO)CCO | – | -0.203% (inactive)

Row | Structure (SMILES) | Potency | activity change
65 | COc1ccc(N)cc1 | inactive | –
66 | CCCCCCCCCCOC(=O)c1ccccc1C(=O)OCCCCCCCCCC | – | 1.02% (inactive)
67 | COS(=O)(=O)c1ccc(C)cc1 | – | 1.44% (inactive)
68 | CC1(C)CC(=O)CC(C)(C)N1[O] | – | 2.02% (inactive)
69 | CCN(CCO)CCO | – | 1.34% (inactive)
70 | O=C(O)c1ccc(=O)[nH]c1 | – | 0.486% [at 26.4 µM, stronger effect = higher value] (inactive)
71 | Nc1ccccc1Cl | – | -0.864% (inactive)
72 | O=C1C(Cl)=C(Cl)C(=O)c2ccccc21 | 34.8 µM (active) | –
73 | CCCCCCOC(=O)c1ccccc1C(=O)OCCCCCC | inactive | –
74 | CCCCOCCOC(C)=O | inactive | –
75 | C1CCC2CCCCC2C1 (stereo unspecified) | – | -0.181% (inactive)
76 | Cc1cc(-c2ccc(N)c(C)c2)ccc1N | inactive | –
77 | CN(C)C(=O)C(c1ccccc1)c1ccccc1 | inactive | –
78 | CC1=C(C(=O)Nc2ccccc2)SCCO1 | inactive | –
79 | Cc1ccccc1CCl | – | 1.1% (inactive)
80 | COC(=O)c1ccccc1N | inactive | –
81 | Cc1ccc(O)c(C)c1 | inactive | –
82 | C#CC(C)(C)NC(=O)c1cc(Cl)cc(Cl)c1 | inactive | –
83 | CCC(C)n1c(=O)[nH]c(C)c(Br)c1=O (stereo unspecified) | – | -0.525% (inactive)

Biological target: KiSS-1 receptor (Homo sapiens) (UniProt Q969F8)
Experiment: Human kisspeptin (KISS1R) small molecule agonists, calcium flux assay in KISS1R-HEK293 cells (AID 1920064; active means well fitted curve in the direction sought with a large enough effect in the repeat runs; an effect the other way counts as inactive or inconclusive)
Conditions: KISS1R-HEK293, calcium flux fluorescence, agonist; series mostly up to 76.8 µM; activation: at the top concentration
Procedure, shortened: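 Kinetic calcium assay, 1 s sampling over 3 min at Ex/Em 480/540, in HEK293 cells engineered with human KISS1R; compounds delivered in DMSO after 1 h dye loading.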

KiSS-1 receptor (Homo sapiens), sequence (Q969F8 whole entry, looked up): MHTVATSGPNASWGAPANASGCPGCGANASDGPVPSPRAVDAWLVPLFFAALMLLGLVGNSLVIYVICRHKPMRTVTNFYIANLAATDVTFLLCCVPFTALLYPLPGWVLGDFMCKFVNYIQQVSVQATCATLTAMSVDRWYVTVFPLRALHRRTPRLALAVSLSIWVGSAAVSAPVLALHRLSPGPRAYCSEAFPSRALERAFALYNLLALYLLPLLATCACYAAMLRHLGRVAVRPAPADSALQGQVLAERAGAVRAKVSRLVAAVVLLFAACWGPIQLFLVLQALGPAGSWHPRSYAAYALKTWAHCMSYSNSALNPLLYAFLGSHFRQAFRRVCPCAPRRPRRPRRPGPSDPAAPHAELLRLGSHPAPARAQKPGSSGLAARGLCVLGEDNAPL

Row | Structure (SMILES) | Potency | activation
84 | Nc1ncc([N+](=O)[O-])s1 | inactive | –
85 | Oc1ccccc1-c1ccccc1 | inactive | –
86 | ClCc1ccccc1 | – | -0.287% (inactive)
87 | CCCCC(C#N)(Cn1cncn1)c1ccc(Cl)cc1 (stereo unspecified) | inactive | –
88 | Cc1ccccc1N | inactive | –
89 | CCCC1CCCCN1 (stereo unspecified) | – | -0.0764% [at 35.3 µM] (inactive)
90 | ClC(Cl)(Cl)c1ccccc1 | inactive | –
91 | CCCCCCCCCCCCBr | – | 0.0937% (inactive)
92 | c1ccc2c(c1)Oc1ccccc1O2 | inactive | –
93 | Cc1ccc(N)cc1 | inactive | –
94 | O=C(CCl)CCl | inactive | –
95 | Nc1ccc(Cl)cc1 | inactive | –
96 | O=S(=O)(O)C(F)(F)C(F)(F)C(F)(F)C(F)(F)C(F)(F)C(F)(F)F | – | -2.37% (inactive)
97 | CC(Cl)C(=O)O (stereo unspecified) | – | 9.68% (inactive)
98 | c1ccc2c(c1)oc1ccccc12 | inactive | –
99 | CC[C@H](N)c1ccccc1 | – | 2.07% (inactive)
100 | C=CC(=O)OCCO | inactive | –
101 | C=C(C)[C@@H]1CC=C(C=O)CC1 | – | -0.477% (inactive)
102 | CN(CCO)CCO | – | -2.96% (inactive)

Row | Structure (SMILES) | Potency | activation
103 | COc1ccc(N)cc1 | inactive | –
104 | CCCCCCCCCCOC(=O)c1ccccc1C(=O)OCCCCCCCCCC | – | -3.69% (inactive)
105 | COS(=O)(=O)c1ccc(C)cc1 | – | -0.283% (inactive)
106 | CC1(C)CC(=O)CC(C)(C)N1[O] | – | 0.531% (inactive)
107 | CCN(CCO)CCO | – | 0% (inactive)
108 | O=C(O)c1ccc(=O)[nH]c1 | – | -0.47% [at 35.3 µM] (inactive)
109 | Nc1ccccc1Cl | – | 3.04% (inactive)
110 | O=C1C(Cl)=C(Cl)C(=O)c2ccccc21 | – | 14.1% (inactive)
111 | CCCCCCOC(=O)c1ccccc1C(=O)OCCCCCC | inactive | –
112 | CCCCOCCOC(C)=O | inactive | –
113 | C1CCC2CCCCC2C1 (stereo unspecified) | – | 1.81% (inactive)
114 | Cc1cc(-c2ccc(N)c(C)c2)ccc1N | inactive | –
115 | CN(C)C(=O)C(c1ccccc1)c1ccccc1 | inactive | –
116 | CC1=C(C(=O)Nc2ccccc2)SCCO1 | inactive | –
117 | Cc1ccccc1CCl | – | 0.655% (inactive)
118 | COC(=O)c1ccccc1N | inactive | –
119 | Cc1ccc(O)c(C)c1 | inactive | –
120 | C#CC(C)(C)NC(=O)c1cc(Cl)cc(Cl)c1 | inactive | –
121 | CCC(C)n1c(=O)[nH]c(C)c(Br)c1=O (stereo unspecified) | – | -2.35% (inactive)
